# Reference: PubChem BioAssay (NCI)
# This is part of a sample that, as a whole, favours compounds with a hit. Of some 83,000 tested, about 20% had one in any assay.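 For each line, cells grew in 96-well plates with the test compound present at a single concentration for 48 hours.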 Unmarked numbers belong to inactive results. Calls of active or inactive are those of the source. How the source made its calls: active means growth percent below 10; inactive means the rest.
# What was measured:
# Assay in all cases: NCI-60 one-dose screen, 48 h (100 = growth as untreated, 0 = no growth, -100 = all killed)
# Conditions in all cases: 10 µM unless noted
# T-47D breast = tested on: T-47D breast
# BT-549 breast = tested on: BT-549 breast
# MDA-MB-435 melanoma = tested on: MDA-MB-435 melanoma
# SW-620 colon = tested on: SW-620 colon
# MCF7 breast = tested on: MCF7 breast
# HCT-116 colon = tested on: HCT-116 colon
# HCC-2998 colon = tested on: HCC-2998 colon
# KM12 colon = tested on: KM12 colon
Compound,growth (T-47D breast),growth (BT-549 breast),growth (MDA-MB-435 melanoma),growth (SW-620 colon),growth (MCF7 breast),growth (HCT-116 colon),growth (HCC-2998 colon),growth (KM12 colon)
C/C(=C(/c1ccccc1)c1ccc(OCC(O)CN2CCOCC2)cc1)c1ccccc1 (stereo not given),60.3%,93.3%,90.7%,88.6%,84.2%,46.3%,102%,–
Fc1ccc(C2CC(c3cccc(Nc4ccncc4)c3)=NN2c2ccccc2)cc1 (stereo not given),71%,87.7%,-54.8% (active),-65.4% (active),8.89% (active),61.9%,3.99% (active),–
O=C(CN1CCOCC1)Nc1ccc2ncnc(Nc3ccc(OCc4cccc(F)c4)c(Cl)c3)c2c1,18.5%,70.8%,72.1%,109%,54.7%,64.5%,88.6%,–
CN1CCN(CCCOc2ccc3ncnc(Nc4ccc(Oc5cccc(C(F)(F)F)c5)c(Cl)c4)c3c2)CC1,19.2%,69.9%,-82% (active),-71.6% (active),-28.7% (active),-62% (active),-66.2% (active),–
CCCCCCCCOC(=O)c1ccc(O)c(OC)c1,82.7%,102%,106%,109%,66.9%,102%,97.9%,–
COc1ccc(-n2cc(-c3cc(OC)c(OC)c(OC)c3)n(C(C)=O)c2=O)cc1,77.2%,100%,84.3%,98.1%,71.5%,94%,108%,–
C=C(C)[C@H]1CC/C(C)=C/CC[C@]2(C)O[C@H]2CC/C(COC(=O)[C@@H](OC(C)=O)[C@H](NC(=O)c2ccccc2)c2ccccc2)=C\[C@@H]1O,73.6%,97.1%,92.3%,105%,81.2%,89.6%,96.5%,–
CC1=CC[C@@H]2CC[C@]3(C)[C@H](CC[C@@H]4[C@@]5(C)CCCNC(C)(C)[C@@H]5CC[C@]43C)[C@H]2[C@@H]1C,65%,97.1%,-17.3% (active),-66.3% (active),-28.2% (active),-32.1% (active),-51.5% (active),–
O=c1[nH]nc(-c2ccc(Br)cc2)cc1Cc1ccc(O)cc1,83.2%,95.8%,113%,97.3%,86%,100%,118%,–
COC(=O)Nc1nc2ccc(C(=O)c3cccc(I)c3)cc2[nH]1,63.8%,6.76% (active),-35.8% (active),21.3%,17.6%,9.66% (active),18.3%,–
COc1cc2nc(-c3ccc(C(F)(F)F)cc3)cc(OCCN3CCCC3)c2cc1OC,86.5%,70.4%,97.2%,91.2%,85.1%,67.3%,82%,–
CCC(=O)c1ccc(O)c(OC)c1,109%,114%,114%,101%,108%,91.2%,101%,–
O=C(Nc1cccc(Cl)c1)c1cc(Cl)ccc1O,-11.9% (active),-6.47% (active),5.73% (active),6.44% (active),4.21% (active),6.01% (active),–,–
COc1cnccc1-c1nc2ccc3[nH]ncc3c2c2c1CCCC2,68.4%,43.3%,13.2%,28.1%,43.5%,23.8%,58.4%,–
CN1CCN(Cc2ccc(NC(=O)c3cncc(C#Cc4cnccc4C(F)(F)F)c3)cc2C(F)(F)F)CC1,92.2%,91.8%,54.7%,62.8%,49%,29.1%,65.7%,–
O=C(NCCN1CCOCC1)OCc1nc2nc(Cl)nc(N3CCOCC3)c2[nH]1,63.2%,13.1%,-28.9% (active),23.9%,20.2%,8.45% (active),77.8%,–
COc1cc(NCC(C)(O)CN(CC(C)C)CC(C)C)c2nc(C)ccc2c1 (stereo not given),7.65% (active),92.4%,102%,86.5%,-46.1% (active),66.3%,75.5%,–
CCNC(=O)c1[nH]cc(-c2ccc(OC)cc2)c1-c1cc(OC)c(OC)c(OC)c1,27.7%,72.5%,-4.43% (active),31.4%,24.4%,15.3%,89.2%,–

Compound,growth (T-47D breast),growth (BT-549 breast),growth (MDA-MB-435 melanoma),growth (SW-620 colon),growth (MCF7 breast),growth (HCT-116 colon),growth (HCC-2998 colon),growth (KM12 colon)
CCCCCCc1nc2nc(Cl)c(Cl)nc2[nH]1,22.7%,66.5%,61.9%,87.6%,64.4%,57.1%,61.3%,–
O=S(=O)(NCCCNc1nccc(-c2c(-c3ccccc3)nc3occn23)n1)c1ccc(Cl)cc1,58.9%,104%,64.3%,108%,60.5%,68.4%,102%,95.7%
CN1CCN(C(=O)[C@]2(C)CC[C@]3(C)CC[C@]4(C)C(=CC(=O)[C@@H]5[C@@]6(C)CCC(=O)NC(C)(C)[C@@H]6CC[C@]54C)[C@@H]3C2)CC1,79.9%,87.2%,100%,96.4%,91.8%,93.1%,113%,98.1%
COc1cc(-c2nc3occn3c2-c2ccnc(NCCNS(=O)(=O)c3ccc(Cl)cc3)n2)ccc1F,51.6%,95.5%,62.2%,109%,65.5%,63.6%,103%,86.9%
CC[C@H](CC[C@@H](C)[C@H]1CC[C@H]2[C@@H]3CC=C4C[C@@H](OCCc5nn[nH]n5)CC[C@]4(C)[C@H]3CC[C@]12C)C(C)C,90.2%,116%,112%,121%,101%,95.1%,109%,–
CCOC(=O)N1CCN(CCCCl)CC1,103%,99.5%,103%,107%,97.7%,93.8%,101%,–
Cc1[nH]c(C(=O)Nc2ccccc2OCc2cccc(C(=O)NCCN)c2)c(Cl)c1Cl,46.5%,97.2%,69.1%,3.75% (active),14.7%,7.52% (active),84.4%,–
COc1cccc(CCC(=O)c2cc3c(N)c(C(=O)Nc4cccc(Cl)c4C)sc3nc2C)c1,28.2%,50.6%,-54.8% (active),34%,11.3%,13%,6.58% (active),–
COc1ccccc1OCC(=O)N1CCCCCC1,103%,129%,101%,100%,92.8%,123%,108%,–
CCCC1C(C(=O)OCC)=C(N)Oc2cc(O)ccc21 (stereo not given),88.8%,94%,90.6%,97.1%,103%,88.3%,105%,–
C(=N\Nc1ncc(-c2cc3cc4c(cc3o2)OCO4)s1)/c1c[nH]c2ccccc12,-3.93% (active),-56.9% (active),-31.6% (active),-33.9% (active),-0.831% (active),-1.24% (active),-3.45% (active),-29.8% (active)
COc1cc(C2CC(c3cccc(Nc4ccncc4)c3)=NN2c2cc(Cl)cc(Cl)c2)cc(OC)c1OC (stereo not given),26.7%,104%,-85% (active),-62.6% (active),-50.7% (active),87.3%,-60.4% (active),–
Cc1ccc(-c2csc(/N=C3\C(=O)Nc4ccccc43)n2)cc1,20%,23.6%,12.9%,19.4%,6.92% (active),4.56% (active),6.25% (active),15.2%
ClCC1(Cn2cnc3c(Cl)nc(Cl)nc32)COC1,72%,108%,87.6%,66.3%,76.1%,13.7%,-6.15% (active),–
COc1cc(NCCCN(CC(C)C)C2CCCC2)c2ncccc2c1,29.9%,75.6%,89.2%,41.4%,0.473% (active),37.8%,92.4%,–
OC(c1ccccc1)c1ccccn1 (stereo not given),87.4%,93.4%,104%,102%,102%,103%,104%,102%
NC(=O)C1(N2CCCCC2)CCN(CCCC(=O)c2ccc(F)cc2)CC1,44%,56.3%,-48.3% (active),19.6%,20%,19.3%,11%,–
